Screening results as filed in PubChem BioAssay.
tim23-1 inh: growth inhibitors of tim23-1 mutant yeast, primary screen, luminescence, uHTS. AID 463212, 2010. 1.3% of 330,000 active. inhibition, % at 20 µM. S. cerevisiae tim23-1 growth, BacTiter-Glo luminescence, 24 h;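 active = growth inhibition of the mutant yeast at or above 50%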;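 note: temperature-sensitive mutant grown at 25 °C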
ATG4B inhibitor: ATG4B protease inhibitors, primary screen, biochemical, fluorescence, uHTS | 0.51% of 340,000 active | ATG4B cleavage of LC3-PLA2, NBD-HPC fluorescence, 1 h | Cysteine protease ATG4B (Homo sapiens), Q9Y4P1 | inhibition, % at 8.33 µM; in the data active = inhibition above about 40%
Target sequence (Q9Y4P1 whole entry, looked up): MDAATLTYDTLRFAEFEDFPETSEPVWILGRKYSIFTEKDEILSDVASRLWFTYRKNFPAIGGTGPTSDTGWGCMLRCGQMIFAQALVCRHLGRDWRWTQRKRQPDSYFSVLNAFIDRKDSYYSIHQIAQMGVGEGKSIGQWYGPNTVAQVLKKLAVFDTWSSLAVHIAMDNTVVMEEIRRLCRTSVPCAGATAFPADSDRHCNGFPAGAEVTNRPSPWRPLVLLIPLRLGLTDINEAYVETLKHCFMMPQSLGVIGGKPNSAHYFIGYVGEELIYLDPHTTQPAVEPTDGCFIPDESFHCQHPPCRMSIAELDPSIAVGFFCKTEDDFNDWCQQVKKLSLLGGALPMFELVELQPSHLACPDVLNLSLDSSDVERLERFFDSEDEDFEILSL
SKKanGAS inh: S. pyogenes SKKanGAS growth inhibitors in kanamycin, primary screen, streptokinase expression inhibitor project, SKKanGAS strain, BacTiter-Glo luminescence. 6 h. inhibition, % at 7.5 µM. 1.3% of 300,000 active. AID 1662, 2009;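 active = mean replicate score, as percent of positive control median, at least 50; inconclusive = mean below 50 but one replicate at or above 50; inactive = mean and every replicate below 50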;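 note: strain carries kanamycin resistance gene driven by streptokinase promoter and grows in 40 µg/ml kanamycin; loss of luminescence reflects streptokinase promoter inhibition or plain growth inhibition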
tim10-1 inh: growth inhibitors of tim10-1 mutant yeast, primary screen, luminescence, uHTS. S. cerevisiae tim10-1 ts strain growth, BacTiter-Glo, 24 h. inhibition, % at 20 µM. 2.2% of 330,000 active;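 active = inhibition of at least 40%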;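 note: mutant grown at 25 °C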
TIM10 inh: growth inhibitors of isogenic TIM10 control yeast, primary screen, counter-screen for tim10-1 yeast inhibitor project, luminescence, uHTS; S. cerevisiae TIM10 strain growth, BacTiter-Glo luminescence, 24 h; inhibition, % at 10 µM; 1.4% of 330,000 active; AID 463195, 2010;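 active = inhibition of 40% or more at the single tested concentration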;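 note: wild-type TIM10 isogenic control strain grown at permissive 25 °C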
PfHsp90 yeast 2: growth inhibition of PfHsp90-expressing yeast, primary screen, antimalarial PfHsp90 inhibitor project, S. cerevisiae, BacTiter-Glo luminescence, single point, set 2; BacTiter-Glo ATP, 48 h; yeast lacking PDR1 and PDR3 efflux regulators; inhibition, % at 9.4 µM; 0.32% of 310,000 active;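 active = every replicate shows inhibition above about 80%, whatever the replicate mean, limit read from the data; inconclusive = mean inhibition reaches the set limit but some replicate falls short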
Each line names hits and unclear results; the compound was inactive in the other large screens. In the library only some 4.7% were active in any assay of this set; here they are far more common.

O=C(NC(=S)NNC(=O)c1cccs1)c1ccco1	SKKanGAS inh 61 (no result: PfHsp90 yeast 2)
CC(C)CNC(=O)NC(=O)COc1ccc(C=O)cc1	none
Oc1[nH]c2ccc(Br)cc2c1N=NC(=S)Nc1ccc(F)cc1	SKKanGAS inh 109
O=C(N/N=C/c1c(O)ccc2ccccc12)c1ccc(Br)o1	SKKanGAS inh 106
COc1ccc(NC(=O)CN(C)C(=O)/C=C/c2cn(-c3ccccc3)nc2-c2ccc(C)cc2)cc1	SKKanGAS inh 58
CCCCCCC(=O)N(O)C1CC(=O)N(c2ccc(F)cc2)C1=O (stereo not given)	PfHsp90 yeast 2 109
Cc1ccc2ccc(C(Nc3cccc(C(F)(F)F)c3)c3cccnc3)c(O)c2n1 (stereo not given)	SKKanGAS inh 65
CCN1CCN(C(=O)N[C@@H](C(=O)N[C@@H]2C(=O)N3[C@@H]2SC(C)(C)[C@@H]3C(=O)O)c2ccccc2)C(=O)C1=O	SKKanGAS inh 102.8 (no result: ATG4B inhibitor, PfHsp90 yeast 2)
COc1cc(/C=C(\C#N)c2nc3ccc(C)cc3[nH]2)c([N+](=O)[O-])cc1OC	none
Cc1onc(-c2c(Cl)cccc2Cl)c1C(=O)NC(=S)N1CCOCC1	none
O=Nc1c(O)c2ccccc2c2ccccc12	SKKanGAS inh 66.2, PfHsp90 yeast 2 110.6 (no result: tim23-1 inh, tim10-1 inh, TIM10 inh)
S=C1NC(C23CC4CC(CC(C4)C2)C3)=CC(c2ccc3c(c2)OCO3)N1 (stereo not given)	SKKanGAS inh 58 (no result: PfHsp90 yeast 2)
COC(=O)/C(=C\C(=O)c1ccc([N+](=O)[O-])cc1)Nc1ccc(OC)cc1	none (no result: PfHsp90 yeast 2)
Cc1[nH]ccc(=O)c1OCc1c(Cl)cccc1Cl	none
O=C(O)CC/C(=N/Nc1ccc([N+](=O)[O-])cc1)C(=O)O	PfHsp90 yeast 2 100.3
CC1CN(C(=O)COC(=O)c2ccc(F)cc2Cl)CC(C)O1 (stereo not given)	none
O=C(c1cnc(-c2ccccc2)s1)c1ccc(Cl)cc1Cl	SKKanGAS inh 57
Cc1c(CCC(=O)O)c(=O)oc2cc3occ(-c4ccc(Br)cc4)c3cc12	SKKanGAS inh 76.6
CCc1ccccc1NC(=O)CSc1ccsc1[N+](=O)[O-]	none
COc1ccc(NC(=O)c2cc(-c3cc(C)cc(C)c3O)n[nH]2)cc1Cl	SKKanGAS inh 99 (no result: PfHsp90 yeast 2)
COc1ccc(/C=C/c2ccc3c(Br)ccc(O)c3n2)cc1	SKKanGAS inh 85
CCCOc1ccc(C(=O)NNC(=S)NC(C)=O)cc1	SKKanGAS inh 93.0
CC(Oc1ccc(Br)cc1)c1nc2c3ccccc3nc(=S)n2[nH]1 (stereo not given)	SKKanGAS inh 92
Cc1cccc(C(=O)OCC(=O)NCc2cccs2)c1	none
CC[C@]12c3[nH]c4ccc(Cl)cc4c3CCN1C(=O)[C@@H](CC(=O)NC(C)(C)C)C[C@@H]2C(=O)N1CCN(C(=O)c2ccco2)CC1	none (no result: SKKanGAS inh)
O=c1c2ccccc2nc(SCc2nnc(-c3ccccc3Br)o2)n1-c1ccccc1	ATG4B inhibitor 45
Cc1nn(-c2ccccc2)c2c1C(c1ccc(O)c(O)c1)N1C(=N2)C(Nc2ccccc2)=Nc2ccccc21 (stereo not given)	SKKanGAS inh 88
O=C(O)CCCNc1cc(N2CCC3(CC2)OCCO3)c2noc3c2c1C(=O)c1ccccc1-3	none (no result: ATG4B inhibitor, SKKanGAS inh, PfHsp90 yeast 2)
O=C1CN(C(=O)COc2ccc([N+](=O)[O-])cc2Cl)c2ccccc2N1	none (no result: SKKanGAS inh, PfHsp90 yeast 2)
N#Cc1nc(-c2ccccc2Cl)oc1N1CCN(C(=O)c2ccco2)CC1	SKKanGAS inh 69
CCCCOc1ccc(C(=O)NNC(=S)NC(=O)CC)cc1	SKKanGAS inh 96.7, PfHsp90 yeast 2 105.8 (no result: tim23-1 inh, tim10-1 inh, TIM10 inh)
O=C(O)CNS(=O)(=O)c1ccc2[nH]c(=O)c(=O)[nH]c2c1	none
Cc1ccc(C(=O)N2CCc3ccccc32)o1	none
CN1CCN(NC(=O)Nc2cc(Cl)cc(Cl)c2)CC1	SKKanGAS inh 88
COc1ccc(C(CCNCc2ccc(F)cc2)c2ccc(F)cc2)cc1 (stereo not given)	none
CC1CN(C(=O)NCc2ccccc2)c2cc(Cl)ccc2O1 (stereo not given)	none
O=C(OCC(=O)N1CCCCC1)c1ccc2ccccc2n1	none (no result: SKKanGAS inh, PfHsp90 yeast 2)
CC(CCc1ccccc1)NC(=O)CN1CCOc2ccccc21 (stereo not given)	none (no result: PfHsp90 yeast 2)
Nc1cc(=O)n(Cc2ccccc2)c(=O)n1-c1ccc(F)cc1	none
CCOC(=O)c1sc2nc3c(SCC(=O)O)cc(C(=O)c4cc(F)ccc4O)cn3c(=O)c2c1C	SKKanGAS inh 74 (no result: tim23-1 inh, tim10-1 inh, TIM10 inh)
CCC(C)[C@H](NC(=O)N1CCn2c1nc1ccccc12)C(=O)NCCc1ccc(OC)c(OC)c1 (stereo not given in full)	none
Cc1nnc(N=c2ssnc2Cl)o1	PfHsp90 yeast 2 143.0 (no result: SKKanGAS inh)
Cc1nc(-c2ccccn2)nc(SCC(=O)c2ccccc2)c1Cl	SKKanGAS inh 93
Oc1cccc(NC(=S)N=Nc2c(O)[nH]c3ccc(Br)cc23)c1	SKKanGAS inh 89
COc1cc2nc(N3CCNCC3)nc(N)c2cc1OC	none
COC(=O)CSC1=C(C#N)C(c2ccccc2F)CC(=O)N1 (stereo not given)	none
Cc1cccc(-c2nnc3n2N=C(c2ccc(Br)cc2)CS3)c1	none (no result: PfHsp90 yeast 2)
COc1ccc(S(=O)(=O)N2CCCCC2)cc1NC(=S)Nc1ccccc1	none
COc1ccc(O)c(/C=N/Nc2nc(Nc3ccccc3)nc(-n3nc(C)cc3C)n2)c1	SKKanGAS inh 103
CCN1CCN(C(=O)c2ccc(-c3nc4ccccc4s3)s2)CC1	none
Oc1ccccc1C(Nc1nccs1)c1ccc2cccnc2c1O (stereo not given)	SKKanGAS inh 75
c1ccc2sc(SCSc3nc4ccccc4s3)nc2c1	SKKanGAS inh 54
O=C(c1ccc(Cl)cc1)c1cnc(Nc2ccccc2Cl)s1	SKKanGAS inh 75
CCOc1ccccc1NC(=O)CSc1nnc(-c2ccncc2)o1	none
CC(C)Cn1c(=O)c(C(=O)N/N=C/c2cccc(F)c2)c(O)c2ccccc21	SKKanGAS inh 64
CN(/N=C/c1ccccc1Cl)c1ncc(Cl)cc1C(F)(F)F	none
COc1cc(/C=N/Nc2nc(Nc3ccccc3)nc(-n3nc(C)cc3C)n2)cc(OC)c1OC	SKKanGAS inh 75
COc1ccc2cc(C(=O)NCc3ccccc3)c(=Nc3ccc(C(=O)O)cc3)oc2c1	SKKanGAS inh 59
CCOc1ccc(/C=C/C(=O)N(CC)CC(=O)Nc2ccc3c(c2)OCCO3)cc1OC	none
CCCn1c(=O)c(C(=O)NCc2ccccc2)c(O)c2ccccc21	none
CCN(CC)c1ccc(C(=C2C=CC(=[N+](CC)CC)C=C2)c2ccccc2)cc1	PfHsp90 yeast 2 147.4 (no result: tim23-1 inh, SKKanGAS inh, tim10-1 inh, TIM10 inh)
CC1CC1C(=O)Nc1nc(-c2ccccn2)cs1 (stereo not given)	SKKanGAS inh 85.1
CCC(C)(C)n1nnnc1C(c1ccc(OC)c(OC)c1)N1CCN(c2ccc(F)cc2)CC1 (stereo not given)	none
O=C(N/N=C/c1cc2c3c(c1O)CCCN3CCC2)c1ccccc1O	SKKanGAS inh 55.2, PfHsp90 yeast 2 106.9 (no result: tim23-1 inh, tim10-1 inh, TIM10 inh)
